Rows were chosen to be rich in hits. Some 2.9% of all compounds tested hit in one or more screens of this group.
H9c2 TAG inh – reduces triacylglycerol accumulation in H9c2 cells | actives 0.66% (n = 230,000) | Nile Red lipid (TAG) fluorescence; cells loaded with 200 µM oleic acid | inhibition, % at 12.5 µM;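 active means pattern-corrected inhibition of lipid staining of at least 50% with the nuclear-stain viability signal not falling by more than 50%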;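 further: 0% = DMSO wells and 100% = triacsin C control wells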
APOBEC3G inh – inhibitors of human APOBEC3G DNA deaminase; Q9HC16; recombinant A3G, ssDNA deamination FAM/TAMRA fluorescence; inhibition, % at 20 µM; actives 0.28% (n = 330,000); AID 493012;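 active means inhibition of at least 40% at 20 µM, with no more than 30% in the related APOBEC3A deaminase screen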;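 further: plate controls were DMSO wells with A3G for no effect and wells lacking A3G enzyme for full effect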
Target sequence (Q9HC16 whole entry, looked up): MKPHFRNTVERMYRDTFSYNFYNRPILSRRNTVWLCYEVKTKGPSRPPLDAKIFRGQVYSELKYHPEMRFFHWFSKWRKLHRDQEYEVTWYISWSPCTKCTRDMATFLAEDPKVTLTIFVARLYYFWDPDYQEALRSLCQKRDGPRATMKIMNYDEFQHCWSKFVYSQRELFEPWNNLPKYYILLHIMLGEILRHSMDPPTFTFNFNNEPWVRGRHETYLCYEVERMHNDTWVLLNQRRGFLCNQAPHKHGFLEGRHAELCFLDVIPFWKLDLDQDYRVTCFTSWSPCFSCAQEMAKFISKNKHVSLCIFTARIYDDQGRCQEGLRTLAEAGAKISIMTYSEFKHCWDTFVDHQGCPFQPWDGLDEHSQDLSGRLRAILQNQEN
Cardio protect – protects H9c2 cardiomyocytes from peroxide injury; H2O2 injury protection, ATPLite, 2 h; protection from H2O2 cell death, % at 20 µM; AID 588492; actives 0.63% (n = 360,000);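 active means compounds giving at least 50% protection of heart cells from peroxide-induced death in the single-dose screen, raw or plate-pattern-corrected value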;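 further: 0% = DMSO wells with peroxide and 100% = DMSO wells without peroxide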
NadD inh – NadD (S. aureus) enzyme inhibition; purified NadD enzyme, colorimetric absorbance read-out; actives 0.78% (n = 360,000); inhibition, % at 20 µM; in the data active means inhibition above about 26%
PfG6PD inh – PfG6PD (Plasmodium falciparum) enzyme inhibition; PfGluPho enzyme, NADPH resazurin-diaphorase fluorescence; inhibition, % at 20 µM; actives 0.78% (n = 350,000); AID 504690;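 active means inhibition reaching at least a set limit at 20 µM in the primary screen, cut at about 59% in these data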;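 further: 0% = DMSO wells with substrate and 100% = DMSO wells lacking glucose-6-phosphate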
A3A deaminase – human APOBEC3A DNA deaminase inhibition. inhibition, % at 20 µM. recombinant A3A, FAM/TAMRA ssDNA deamination fluorescence. actives 0.41% (n = 330,000);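 active means at least 40% inhibition at 20 µM here, with at most 30% in a related deaminase screen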;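 further: plate controls were A3A with DMSO for no effect and wells lacking A3A enzyme for full effect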
Target sequence (P31941 whole entry, looked up): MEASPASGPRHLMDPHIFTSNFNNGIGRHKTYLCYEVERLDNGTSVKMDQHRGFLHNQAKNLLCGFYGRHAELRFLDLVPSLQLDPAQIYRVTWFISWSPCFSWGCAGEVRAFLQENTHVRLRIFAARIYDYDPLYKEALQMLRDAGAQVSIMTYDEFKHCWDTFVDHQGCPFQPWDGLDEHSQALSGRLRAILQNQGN
A3A conf – APOBEC3A (human) deaminase inhibition, confirmed; shares compounds with A3A deaminase; recombinant A3A, ssDNA deaminase UDG fluorescence assay; inhibition, % at 20 µM; actives 63% (n = 1,400); AID 493151;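 active means inhibition reaching a set limit, 80% of the first screen's cutoff, at 20 µM in any replicate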;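 further: plate controls were DMSO wells with A3A for no effect and wells lacking A3A enzyme for full effect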
UDG ctr A3A – counter-screen for APOBEC3A inhibitors: UDG; AID 504714; shares compounds with A3A deaminase; inhibition, % at 20 µM; UDG counterscreen, FAM/TAMRA uracil oligo fluorescence; 1,000 tested, under 10 active; call rule not given here
A3G conf – APOBEC3G (human) deaminase inhibition, confirmed; shares compounds with APOBEC3G inh; recombinant A3G ssDNA deaminase, UDG/FAM-TAMRA fluorescence; inhibition, % at 20 µM; actives 72% (n = 890); AID 493152;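 active means inhibition reaching a set limit in any replicate at 20 µM, the limit being 80% of the first screen's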
UDG A3G counter – E. coli UDG inhibition in APOBEC3G counter-screen; AID 504715; UDG counterscreen, FAM/TAMRA oligo fluorescence; inhibition, % at 20 µM; shares compounds with APOBEC3G inh; 710 tested, under 10 active;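 active means compounds giving 40% or more inhibition at 20 µM in any one of the three replicates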;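 further: plate controls were DMSO wells with UDG and oligo for no effect and DMSO wells lacking both for full effect; inhibitors lower the FAM signal released by uracil excision and alkaline cleavage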
PfG6PD confirm – PfG6PD inhibition, single-dose confirmed | inhibition, % at 20 µM | shares compounds with PfG6PD inh | actives 34% (n = 2,400) | recombinant PfGluPho, NADPH-diaphorase-resazurin fluorescence | AID 504753;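 active means inhibition of at least 50% at 20 µM in any single replicate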;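 further: 0% = DMSO with substrate and 100% = DMSO lacking glucose-6-phosphate substrate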
Diaph ctr 10uM – diaphorase inhibition or oxidation at 10 uM NADPH | shares compounds with PfG6PD inh | diaphorase-coupled resazurin reduction, fluorescence, NADPH 10 uM | inhibition, % at 20 µM | actives 39% (n = 820) | AID 504862;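 active means average inhibition reaching 50% or more with the compound at 20 µM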;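 further: resorufin red fluorescence formed as diaphorase reduces resazurin using NADPH; 0% = DMSO with enzyme and 100% = DMSO without enzyme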
Diaphorase 30uM – diaphorase inhibition or oxidation at 30 uM NADPH; Diaphorase/resazurin coupled assay, resorufin fluorescence; actives 29% (n = 820); shares compounds with PfG6PD inh; inhibition, % at 20 µM;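 active means inhibition averaging 50% or more, tested at 20 µM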;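 further: 0% = DMSO with enzyme and 100% = DMSO wells lacking diaphorase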
NadD conf – confirmation of Staphylococcus aureus NadD inhibitors; purified S. aureus NadD, colorimetric enzyme assay; actives 13% (n = 2,000); inhibition, % at 20 µM; shares compounds with NadD inh; in the data active means inhibition mostly above about 42%, no sharp cut-off; inactive means mostly below about 42%
Numbers without * were called inactive; x = no result shown.

SMILES	H9c2 TAG inh	APOBEC3G inh	Cardio protect	NadD inh	PfG6PD inh	A3A deaminase	PfG6PD confirm	others
CC(C)N1CCN(c2ccc(O)cc2)CC1	x	x	8.0	-2.2	72.5*	x	28.7
Cc1ccc(-c2nc(N3CCOCC3)s[n+]2-c2ccccc2)cc1	14.2	x	-8.6	6.6	59.8*	x	77.3*	Diaph ctr 10uM=-33.0;Diaphorase 30uM=-24.9
CC1=C[C@@H]2c3cccc4[nH]cc(c34)C[C@H]2N(C)C1	x	32.4	6.2	25.5	59.5*	15.6	-33.8
NCCc1cc(O)c(O)cc1O	14.5	x	-14.9	65.4*	94.0*	x	67.7*	Diaph ctr 10uM=52.6*;Diaphorase 30uM=47.0
Oc1ccc2c3c1O[C@H]1[C@@H](O)CC[C@@]4(O)[C@@H](C2)N(CC2CCC2)CC[C@]314	0.3	-6.6	-4.2	2.0	0.3	-0.6	x
CCC1C2CC3C4N(C)c5ccccc5C45CC(C2C5O)N3C1O (centres undefined)	x	x	2.9	3.8	x	x	x
C[C@]12CCC3C(CC[C@@H]4C[C@H](O)CC[C@]34C)C1CCC2=O (some centres undefined)	-7.7	-3.5	3.0	-0.2	-8.4	1.7	x
O=C1C2CCCN2C(c2cccs2)N1c1ccccn1 (centres undefined)	2.1	88.9*	7.0	-2.5	0.4	-0.4	x	A3G conf=15.8;UDG A3G counter=-3.2
C=CCN1CC[C@]23c4c5ccc(O)c4O[C@H]2C(=O)CC[C@@]3(O)[C@H]1C5	-18.4	-2.5	-3.2	-2.3	11.7	3.4	x
C[N+]1(CC(COCc2ccccc2)OC(=O)Cc2ccccc2)CCOCC1 (centres undefined)	7.1	18.1	7.9	16.9	-15.9	41.4*	x	A3A conf=69.4*;UDG ctr A3A=1.0
Cc1ccc(/C=C2\C(=O)NC(=S)N(c3ccccc3F)C2=O)s1	x	x	-18.5	15.8	66.0*	x	55.9*	Diaph ctr 10uM=-27.6;Diaphorase 30uM=-18.8
Cc1cccc(N=C2c3cc([N+](=O)[O-])ccc3-c3c2cc([N+](=O)[O-])cc3[N+](=O)[O-])c1	61.8*	x	-18.8	18.0	74.2*	x	17.9
CCn1nc(/C=C/c2ccccc2)nc2c(=O)n(C)c(=O)nc1-2	x	-7.8	-19.8	1.0	101.5*	-3.4	76.1*	Diaph ctr 10uM=92.8*;Diaphorase 30uM=98.5*
COc1ccc(N2C(=O)/C(=C/C=C/c3ccccc3[N+](=O)[O-])C(=O)NC2=S)cc1	x	-0.3	x	x	60.6*	-0.9	29.6
CC(C)C(O)(C(=O)OCC1=CCN2CCC(O)C12)C(C)O (centres undefined)	x	x	3.9	4.9	x	x	x
C/C(=N\NC(=O)c1ccccc1)c1c(O)n(Cc2ccccc2)c(=O)[nH]c1=O	10.0	-6.2	0.5	-4.2	-27.5	0.9	x
CN1C2CCC1C(C(=O)O)C(O)C2 (centres undefined)	x	-3.9	1.2	0.2	-9.9	2.5	x
Cc1ccc(OC(=O)N(C)C[C@H]2OCc3cnnn3CCCC(=O)N([C@@H](C)CO)C[C@H]2C)cc1	-0.2	x	0.8	-6.3	-13.8	x	x
CN1CCC(OC(=O)Cc2ccccc2)CC1	x	-0.3	-4.8	1.6	9.8	0.3	x
C/C(=N\Nc1cccc2ccccc12)c1c(O)n(Cc2ccccc2)c(=O)[nH]c1=O	x	41.5*	-6.7	25.1	3.7	-6.8	x	A3G conf=15.6;UDG A3G counter=-5.1
COc1cc2c(cc1OC)-c1c3c(cc4c1[C@@H](C2)N(C)CC4)OCO3	53.0*	45.5*	10.0	11.9	45.9	25.9	x	A3G conf=23.9
Nc1c2c(nc3ccccc13)CCN(Cc1ccccc1)C2	x	-8.3	13.2	-1.3	-4.4	-4.2	x
CCOC(=O)[C@]12Cc3cc(C)ccc3[C@H]1N(C1CCCCC1)C(=O)c1cc(OC)ccc12	x	x	x	4.8	x	x	x
COCCCNP1(=O)OCC(C)([N+](=O)[O-])CO1 (centres undefined)	7.2	x	1.7	-3.6	-11.2	x	x
COC(=O)[C@@]1(Sc2ccc(C)cc2)CC(=O)N(P(=O)(OC)OC)[C@@H]1c1ccccc1	x	x	x	-0.8	x	x	x
SMILES	H9c2 TAG inh	APOBEC3G inh	Cardio protect	NadD inh	PfG6PD inh	A3A deaminase	PfG6PD confirm	others
CN(C)c1nc(-c2ccccc2)[n+](C)s1	-8.4	-7.6	8.4	-1.2	53.8	-2.6	x
COc1cc2c(cc1OC)-c1c(OC)c(OC)cc3c1C(C2)N(C)CC3 (centres undefined)	x	-2.7	-4.0	12.4	68.4*	2.7	41.5
O=C1NC(=O)N(c2ccc3c(c2)OCO3)C(=O)/C1=C/c1ccc(N2CCCCC2)o1	x	6.2	11.1	5.1	0.4	6.9	x
CCn1c(NN=O)nc2ccccc21	43.4	58.4*	21.6	6.8	8.5	-0.5	x	A3G conf=14.4;UDG A3G counter=-0.7
O=C1C(Cl)=CC(=Nc2ccc(O)cc2)C=C1Cl	-6.4	18.1	-0.1	25.6	115.7*	10.5	110.6*	Diaph ctr 10uM=93.3*;Diaphorase 30uM=81.5*
COc1cc2c(cc1O)C[C@H]1NCCc3cc4c(c-2c31)OCO4	8.4	18.8	5.8	33.6*	32.9	60.8*	x	A3A conf=34.0*;NadD conf=34.1
C=CCN1CCc2cccc3c2[C@H]1Cc1ccc(O)c(O)c1-3	6.4	19.1	45.3	11.0	80.6*	-11.6	84.0*	Diaph ctr 10uM=22.8;Diaphorase 30uM=13.8
NC(N)=Nc1ccc2[nH]c3c(c2c1)C[C@@]1(O)[C@H]2Cc4ccc(O)c5c4[C@@]1(CCN2CC1CC1)[C@H]3O5	3.7	83.9*	19.6	7.6	96.6*	15.8	x	A3G conf=96.8*;UDG A3G counter=-1.4
O=C1NCN(c2ccccc2)C12CCN(C(CCc1ccccc1)c1nnnn1C1CCCCC1)CC2 (centres undefined)	x	x	-2.3	14.8	x	x	x
Nc1cc2nc3ccccc3nc2cc1N	4.3	48.4*	1.0	5.0	39.2	17.6	x	A3G conf=25.2*;UDG A3G counter=0.2
O=[As](O)(O)c1ccc(N=Nc2ccc(O)cc2)cc1	x	x	-3.9	-9.6	-10.7	x	x

Screening results (PubChem)
